Source: PubChem BioAssay (National Center for Advancing Translational Sciences (NCATS))
In the library only some 1.1% were active in any assay of this set; here they are far more common.
PTHR1 ag: PTHR1 (human) receptor agonism | Q03431 | HEK293 GP2 PTHR1 cells, GloSensor cAMP luminescence, 1 h | Potency, µM (titrated, usually from 115 µM), without a hit: at the highest dose activation, most hits filed as activators | 0.075% of 410,000 active | AID 743266; also: potency is read from the fitted curve at half-maximal effect; nearly all actives have a fitted effect of over 55% in size
Target sequence (Q03431 whole entry, looked up): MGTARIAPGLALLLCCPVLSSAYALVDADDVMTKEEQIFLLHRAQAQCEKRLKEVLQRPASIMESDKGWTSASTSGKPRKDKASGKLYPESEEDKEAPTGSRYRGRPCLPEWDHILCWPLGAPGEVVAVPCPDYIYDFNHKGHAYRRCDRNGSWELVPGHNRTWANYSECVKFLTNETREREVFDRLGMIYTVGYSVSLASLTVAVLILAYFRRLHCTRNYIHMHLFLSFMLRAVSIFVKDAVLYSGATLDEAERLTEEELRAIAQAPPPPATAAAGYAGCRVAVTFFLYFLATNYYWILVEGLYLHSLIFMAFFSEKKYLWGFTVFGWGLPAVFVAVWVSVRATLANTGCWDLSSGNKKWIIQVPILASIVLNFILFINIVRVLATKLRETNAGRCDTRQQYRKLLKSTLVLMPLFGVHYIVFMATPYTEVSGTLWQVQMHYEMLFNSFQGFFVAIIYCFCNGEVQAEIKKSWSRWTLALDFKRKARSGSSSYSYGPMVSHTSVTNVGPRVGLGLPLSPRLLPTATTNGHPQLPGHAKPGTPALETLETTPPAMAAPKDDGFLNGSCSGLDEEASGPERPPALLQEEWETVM
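HEK-293-derived GP2 cells expressing PTHR1 and a GloSensor cAMP reporter, 3,000/well, plated overnight, given luciferin plus IBMX (each 0.5 mM as added) for 1 h at 37 °C, then compound for 1 h at 37 °C. Luminescence was read after 15 min at room temperature.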
p53 reactivator: mutant p53 re-activation in reporter cells. 0.063% of 320,000 active. H1299 p53-A138V BP100-luciferase reporter, luminescence, 24 h. AID 504706. Potency, µM (doses to about 92.2 µM), inactives show at the highest dose activity change, positive = activation, most hits filed as activators; also: potency is read from the fitted curve at half-maximal effect; % of control where 0% means no effect; nearly all actives have a fitted effect of over 45% in size
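p53-null H1299 cells stably carrying temperature-sensitive p53-A138V and a BP100-luciferase reporter were pinned with compounds (4-point, 1:5 series) and held 24 hrs at 37 deg C. Luminescence was read 10 min after detection reagent.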
LDHA inh: blocks human lactate dehydrogenase A; P00338; purified LDHA, NADH/diaphorase-resazurin fluorescence; hits give low values; activity change, % (values are at about 110 or 230 µM); 0.15% of 480,000 active; AID 1347041; in the data active = activity change below about -30%; inconclusive = mostly about -25% to -30%;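 also: plate controls were DMSO wells for no effect and wells without enzyme for full effect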
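Remaining NADH was detected by diaphorase (0.133 mg/mL) converting 37 µM resazurin to fluorescent resorufin, read at 0 and 20 minutes. The preceding 5-minute room-temperature reaction used 2 nM LDHA, 0.2 mM sodium pyruvate and 0.06 mM NADH at pH 7.4.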
BRCA1 expr act: activators of BRCA1 expression; Potency, µM (titrated, usually from 46.1 µM), without a hit: at the highest dose activation, hits mostly activators; MCF7-BRCA1-FFLuc reporter, luminescence, 48 h; response scale: scaled: vehicle 0%, 10 µM genistein 100%; 1.1% of 380,000 active; also: potency is read from the fitted curve at half-maximal effect; nearly all actives have a fitted effect of over 80% in size
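Compounds are tested at multiple concentrations on MCF7 BRCA1-luciferase reporter cells seeded at 2000 per well; after 48 h, a single luminescence end-point is taken and curves fitted to the normalized data.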
RGS4 inh: inhibitors of human regulator of G protein signaling 4; 0.039% of 390,000 active; P49798; Potency, µM (titrated, usually from 114 µM), for the others: at the top dose activity change, negative = inhibition, hits mostly inhibitors; Transcreener GDP fluorescence polarization, RGS4-accelerated GTP hydrolysis; also: potency is read from the fitted curve at half-maximal effect; % is scaled to controls: 0 for no effect and ±100 for the full control effect; nearly all actives have a fitted effect of over 75% in size
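MLSMR compounds (23 nl, pin-transferred) preincubated 10 min at room temperature with a 500nM (2x) first reagent, then RGS4 at 900nM (2x) plus Transcreener GDP mix added; fluorescence polarization (620/688 nm) read before and after 90 min at 30 °C.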
Numbers without * were called inactive; i = inactive; u = inconclusive; x = no result given; ! = not active in a repeat; [ ] = dose if it differs, or a comment. Unless noted, calls follow the shape of the dose curve; as a rule, active = well fitted curve in the direction sought with a large enough effect; inconclusive = small, poorly fitted or top-dose-only effect, or another doubt; inactive = no such curve, though single readings can be large; an effect the other way counts as inactive or inconclusive.

SMILES	PTHR1 ag	p53 reactivator	LDHA inh	BRCA1 expr act	RGS4 inh
Cc1oc(-c2cccs2)nc1CC(=O)Nc1ccccc1OCC(F)(F)F	x	x	3.7	x	x
Cc1ccc(-c2onc3ccc(C(=O)O)cc23)cc1	i	-3.0%	-1.5	-3.1%	-1.1%
Nc1c(C(=O)N2CCCC2)sc2nc3c(cc12)CCCCCC3	-20.1%	7.4%	-2.5	4.47µM*	-11.5%
COc1ccc(OCc2cc(C(=O)N3CCSCC3)no2)c(Cl)c1	-26.7%	-0.1%	-0.1	11.2µM*	-17.7%
CC(C)N1CCC(=NNC(=O)c2ccccc2[N+](=O)[O-])CC1	i	0.9%	-1.1	-8.2%	0.1%
CCn1cc(C#N)c(=O)n(Cc2coc(-c3ccc(Cl)cc3)n2)c1=O	x	x	1.4	x	x
COc1cc(/C=N/N(c2ccccc2)c2ccccc2)ccc1O	-89.2%	-2.3%	4.4	-82.5%	-18.3%
Cc1ccc2c(c1)cc1c(=O)[nH]ncn12	i	13.0%	1.6	11.2µM*	-23.1%
CN1OC[C@@H]2CN(S(=O)(=O)c3cccc4ccccc34)[C@H](c3ccc(-c4ccccc4)cc3)C[C@@H]21	-30.2%	x	-30.3*	-35.1%	x
CCCCNc1c(-c2ccc(-c3cccc(Cl)c3)cc2)nc2ccccn12	-51.7%	20.6%	-2.7	8.91µM*	13.5%
C=CCn1c(NCCCOC)nc2c1c(=O)[nH]c(=O)n2C	x	x	-34.5*	x	x
COc1cc(/C=C/C(=O)OC2CCC(C(C)(C)C)CC2)cc(OC)c1OC (configuration not stated)	x	x	8.0	x	x
O=C(Nc1ccc2c(c1)OCO2)Nc1ccccn1	-31.7%	23.0%	2.6	2.51µM*	12.8%
O=C(CCS(=O)(=O)c1ccccc1)N1CCN(c2ccccc2)CC1	-21.1%	u	-7.4	3.16µM*	7.0%
Cc1ccc(SCC(=O)NCCSC(C)(C)C)cc1	-8.8%	17.3%	0.5	8.91µM*	11.3%
CCOC(=O)c1cnc(-c2ccccc2)nc1N	-12.7%[57.5 µM]	u	-3.5	3.98µM*	-14.6%
CNc1ccc2c(cc1=O)[C@@H](NC)CCc1cc(OC)c(OC)c(OC)c1-2	x	x	45.0	x	x
CC(C)n1nnc(-c2ccc(OCc3ccccc3F)cc2)n1	-7.8%	8.4%	-5.1	4.47µM*	27.7%
C/C(=N\Nc1nncc2ccccc12)c1ccc(C(C)(C)C)cc1	i	7.6%	-2.7	2.51µM*	-0.5%
CC(/C=C/c1ccccc1)=N/O	i	u	-3.1	42.5%	-14.6%
CC1CCc2c(-c3cccc(O)c3)nc3ccc4ccccc4c3c2C1 (configuration not stated)	x	x	3.3	x	x
CCCCN(C)C(=O)C1CCN(S(=O)(=O)c2c(C)noc2/C=C/c2ccccc2F)CC1	x	x	7.5	x	x
O=C(CN1CCCC1)Nc1ccc(NC(=O)Nc2ccccc2Cl)cc1	i	u	-1.5	11.2µM*	-3.5%
C/C(N)=C(/C#N)C(=O)CSc1nnc(Nc2cccc(C)c2C)s1	-26.2%	u	-0.7	11.2µM*	8.9%
O=C(CSc1nnc2ccccn12)c1ccc2c(c1)OCCO2	-35.5%	u	-0.6	7.08µM*	-2.6%
SMILES	PTHR1 ag	p53 reactivator	LDHA inh	BRCA1 expr act	RGS4 inh
CC(=O)COc1ccc2cc(-c3ccccc3)c(=O)oc2c1	-26.5%	13.1%	-10.1	u	-8.9%[56.9 µM]
COc1cccc(CCNC(=O)c2cc(COc3cccc(OC)c3)on2)c1	-9.2%	x	-0.7	67.8%	x
COC(=O)[C@H](CC(C)C)NC(=O)Cn1cnc(C(=O)Nc2ccc(C)c(C)c2)n1	-42.8%	14.5%	-7.4	11.2µM*	-3.9%
O=C1NC(=O)c2cc(Nc3ccccc3)c(Nc3ccccc3)cc21	x	x	-2.8	-39.6%	18.9µM*
O=C(Cn1ccc2ccc(Cl)cc21)Nc1ccc2c(c1)OCCO2	x	x	-20.4	x	x
COc1cc(/C=N/Nc2nncc3ccccc23)cc(OC)c1OC	-60.6%	u	-1.2	7.08µM*	-0.8%
O=C(NC1CCCCC1)c1cc2cc(Br)ccc2o1	-29.3%	1.0%	-3.5	89.4%	-5.1%
Cc1c(C(=O)NN2CCCCC2)nn(-c2ccc(Cl)cc2Cl)c1-c1ccc(I)cc1	x	x	x	x	29.9µM*!
CS(=O)Cc1cccc(C(=O)Nc2nc(-c3ccccn3)cs2)c1 (configuration not stated)	x	x	14.9	x	x
COc1cccc(NC(=O)Nc2ccc3c(c2)nnn3C)c1	i	16.3%	1.7	7.94µM*	11.0%
CCc1ccc(CN(C)S(=O)(=O)c2cccc(Br)c2)cc1	x	x	-5.5	x	x
CC1(C)CC(=O)c2sc(NC(=O)C(C)(C)C)nc2C1	-51.2%	4.8%	-1.2	7.94µM*	12.0%
CCc1ccc(-c2cnc3ccccc3n2)cc1NC(=O)CNC(=O)c1ccccc1	-15.6%	u	-6.0	7.94µM*	0.7%
COc1ccc(-c2cc(=O)c3cc(OC(=O)C(C)C)ccc3o2)cc1	x	x	12.3	x	x
CCCn1c(C)cc(C(=O)CSc2nc3ccccc3c(=O)n2Cc2ccco2)c1C	-37.1%	25.1µM*	-4.5	17.7%	1.1%
N#C/C(=C\c1cccn1-c1ccccc1)c1ccccc1	x	x	0.7	x	x
Fc1ccccc1COc1ccc(-c2nnn(Cc3ccccc3F)n2)cc1	-10.6%	8.6%	5.9	20.7%	-9.1%
CCOC(=O)c1cc(-c2ccc(S(=O)(=O)Nc3ccc(C)cc3Cl)s2)on1	x	x	5.1	x	x
COc1cc(CN2CCCCC2)ccc1OCc1ccccc1	i	u	-13.9	10µM*	8.6%
Nc1c(C(=O)N2CCOCC2)sc2nc3c(cc12)CCCC3	-36.9%	-0.8%	2.3	-38.1%	-33.6%
COc1cccc(C(=O)NN2CC(O)=C(c3nc(-c4ccc(Cl)cc4)cs3)C2=N)c1	x	x	3.5	x	x
COc1cc(NC(=O)C2CCN(S(=O)(=O)c3ccc4[nH]c(=O)oc4c3)CC2)cc(OC)c1	0.767µM*	0.3%	4.0	0.0%	20.8%[11.4 µM]
CCc1nc(NC(=O)c2ccc(C#N)cc2)sc1C	x	x	0.4	x	x
Cn1cccc1/C=C1\SC(=O)N(c2ccc(O)cc2)C1=O	-9.4%	15.8%	1.0	10µM*	4.2%
Cc1ccc(NC(=O)c2cccs2)cc1	-30.0%	u	-2.0	2.24µM*	7.6%
SMILES	PTHR1 ag	p53 reactivator	LDHA inh	BRCA1 expr act	RGS4 inh
CCc1ccc(-c2ccc(SCc3ccccn3)nn2)cc1	-33.3%	13.3%	-13.1	5.01µM*	38.6%
C/C(NC(=O)c1cccc(F)c1)=C1/C(=O)C[C@@H]2[C@H]1C2(C)C	-17.0%	u	-3.5	u	0.4%
CCOc1cccc(-c2csc(C3COc4ccccc4O3)n2)c1 (configuration not stated)	i	26.4%	-0.5	5.01µM*	-4.2%
CCCCCCn1c(NC)nc2c1c(=O)n(C)c(=O)n2C	x	x	-3.1	x	x
Cc1ccccc1-c1cnc(C(O)c2ccc(F)cc2)[nH]1 (configuration not stated)	i	x	-8.3	u	x
Cc1cccc(C(CC(=O)Nc2cccc(-c3ccno3)c2)n2cccc2)c1 (configuration not stated)	x	x	14.8	x	x
O=C(O)c1ccc(-c2ccc(Cc3ccc(-c4ccc(C(=O)O)cc4)o3)o2)cc1	x	x	4.8	x	x
